Records with an inconclusive call do not appear. Activity calls are given as the source filed them. The calls were made as follows: active = hit-call score of the fitted dose curve at least 0.9, where 1 is the maximum; inconclusive = response in the unintended direction; inactive = score below 0.9.
What follows are compounds tested against human Opioid Receptor Mu (Opiate Mu), OPRM1 (gene 4988) (UniProt P35372) (assay: NVS_GPCR_hOpiate_mu: NovaScreen (NVS) G Protein-Coupled Receptor Assay for human Opioid Receptor Mu (Opiate Mu) (AID 2283290);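 also: hits lower bound tracer signal versus DMSO meaning displacement of the ligand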).
human Opioid Receptor Mu (Opiate Mu), OPRM1 (gene 4988), sequence (P35372 whole entry, looked up): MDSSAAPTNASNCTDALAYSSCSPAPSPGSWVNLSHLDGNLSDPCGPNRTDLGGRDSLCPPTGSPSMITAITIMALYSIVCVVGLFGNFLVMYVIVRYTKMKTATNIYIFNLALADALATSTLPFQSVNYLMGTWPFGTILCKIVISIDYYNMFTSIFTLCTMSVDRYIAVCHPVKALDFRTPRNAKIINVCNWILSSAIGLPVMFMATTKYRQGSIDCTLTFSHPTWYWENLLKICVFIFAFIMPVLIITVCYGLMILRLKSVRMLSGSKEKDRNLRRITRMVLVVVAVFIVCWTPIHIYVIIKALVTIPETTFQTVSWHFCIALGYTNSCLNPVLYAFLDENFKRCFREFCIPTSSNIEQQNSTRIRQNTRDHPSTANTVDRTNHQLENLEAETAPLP
Method: NVS_GPCR_hOpiate_mu is a biochemical, single-readout assay that uses extracted gene-proteins from CHO in a cell-free assay. Measurements were taken 2.5 hours after chemical dosing in a 96-well plate.NVS_GPCR_hOpiate_mu is one of one assay component(s) measured or calculated from the NVS_GPCR_hOpiate_mu assay. It is designed to make measurements of radioligand binding, a form of binding reporter, as detected with scintillation counting signals by Filter-based radiodetection technology.Data from the assay component NVS_GPCR_hOpiate_mu was analyzed into 1 assay endpoint. This assay endpoint, NVS_GPCR_hOpiate_mu, was analyzed in the positive analysis fitting direction relative to DMSO as the negative control and baseline of activity. Using a type of binding reporter, loss-of-signal activity can be used to understand changes in the binding as they relate to the gene OPRM1. Furthermore, this assay endpoint can be referred to as a primary readout, because the performed assay has only produced 1 assay endpoint. To generalize the intended target to other relatable targets, this assay endpoint is annotated to the gpcr intended target family, where the subfamily is rhodopsin-like receptor.
Binding assays used specific radioligands (tritiated, iodinated) with non-radioactive competitive displacement ligands in agonist or antagonist protocols (as indicated) and various reference compounds and inhibitors to titrate specific binding to receptors and transporters. Most enzyme assays (CYPs, kinases, phosphatases, proteases, HDACs) used recombinant protein and specific substrates (fluorescence mostly, some colorimetric and radioactive) and inhibitors, followed by a biochemical separation of substrate and product. All assays for the biochemical HTS were initially run in duplicate at a single concentration (10 uM for CYP450 assays and 25 uM for all others). […] Each assay was run with positive and negative controls, and concurrent controls on every plate. The follow-up (secondary) screen tested active chemical-pairs in concentration series, as well as a few additional assays not tested in the primary screen, some selected negative inactives, and several cases re-run in the concentration series for confirmatory purposes.
For `Nc1ccc(Cl)cc1N`, the AC50 was 39.5 µM (active).
In the case of `N#CC(Br)(Br)C(N)=O`, the outcome is reported as “inactive”.
For `CCC[CH2][Sn]([Cl])([CH2]CCC)[CH2]CCC`, the outcome was “inactive”.
In the case of `O=C(N[C@H](c1ccccc1)[C@@H]1CN2CCC1CC2)c1c(Cl)ccc(C(F)(F)F)c1Cl`, the AC50 is reported as 10.1 µM (active).
In the case of `O=[N+]([O-])c1ccc(Oc2ccc(Cl)cc2Cl)cc1`, the outcome is reported as “inactive”.
`[Cl-].[Cl-].[Hg+2]` was tested, and the AC50 was 0.197 µM (active).
With `COP(=S)(OC)SCN1C(=O)c2ccccc2C1=O` the outcome was “inactive”.
For `CCCCCCCCn1sccc1=O`, the AC50 was 7.66 µM (active).
`O=[N+]([O-])C(Br)(CO)CO` was tested, and the outcome was “inactive”.
With `CCOC(=O)[C@]1(c2ccccc2)Oc2ccccc2[C@@H]1N` the AC50 was 13.1 µM (active).

Source: PubChem BioAssay (EPA / NIEHS)
